In PubChem BioAssay (NCI) one finds growth data, which are given here for nine molecules.

Some test systems named below: EKVX NSCLC; SN12C renal; UO-31 renal; ACHN renal; CAKI-1 renal; A498 renal; MOLT-4 leukemia; SR leukemia; RPMI-8226 leukemia; OVCAR-8 ovarian; OVCAR-5 ovarian; OVCAR-4 ovarian; SK-OV-3 ovarian; IGROV1 ovarian; OVCAR-3 ovarian; HS 578T breast; NCI/ADR-RES ovarian; T-47D breast; CCRF-CEM leukemia; TK-10 renal.
What all share (assay): NCI-60 one-dose screen, 48 h (100 = growth as untreated, 0 = no growth, -100 = all killed)
Conditions in all cases: 10 µM unless noted

Compounds without any hit were thinned out: in the full panel of roughly 83,000, 20% have a hit.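 The endpoint reported here, percent growth, reads 100 for growth as untreated, 0 for no net growth and -100 for all cells dead.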 Unmarked numbers belong to inactive results. Activity calls are given as the source filed them. The calls were made as follows: active = growth percent below 10; inactive = the rest.

In the case of `OC1CCN(CCCOc2c3ccc(Cl)cc3nc3c2oc2ccccc23)CC1`, the growth in the experiment with EKVX NSCLC was -43.4% (active); in the experiment with SN12C renal, 6.58% (active); in the experiment with UO-31 renal it was -52.1% (active); in the experiment with ACHN renal it was -50.1% (active); with CAKI-1 renal, -3.51% (active); with A498 renal, -91.3% (active). Further, the growth was -21.5% (active) in the experiment with MOLT-4 leukemia; -38.5% (active) in the experiment with SR leukemia; -15.1% (active) with RPMI-8226 leukemia; 3.92% (active) in the experiment on OVCAR-8 ovarian; -4.92% (active) with OVCAR-5 ovarian; 1.3% (active) in the experiment on OVCAR-4 ovarian. Moreover, the growth in the experiment with SK-OV-3 ovarian was 7.92% (active); with IGROV1 ovarian it was -18% (active); in the experiment with OVCAR-3 ovarian, 0.661% (active); in the experiment with HS 578T breast it was -6.78% (active); in the experiment with NCI/ADR-RES ovarian it was 6.48% (active); in the experiment on T-47D breast, 11%.

Consider `CS(=O)(=O)c1ccc(-n2cc(/C=C/C(=O)c3ccc(NC(=O)CO[N+](=O)[O-])cc3)c(-c3ccc(Cl)cc3)n2)cc1`, for which the growth in the experiment on EKVX NSCLC is 90.5%; in the experiment with SN12C renal it was 88%; in the experiment on UO-31 renal, 115%; in the experiment on ACHN renal, 88.5%; with A498 renal it was 117%; in the experiment on CCRF-CEM leukemia, 107%. Also, the growth was 119% in the experiment on MOLT-4 leukemia; 113% in the experiment with SR leukemia; 108% in the experiment on RPMI-8226 leukemia; 92.5% in the experiment on OVCAR-8 ovarian; 97.7% with OVCAR-5 ovarian; 114% in the experiment on OVCAR-4 ovarian. Further, the growth in the experiment with SK-OV-3 ovarian was 89.7%; with IGROV1 ovarian, 94.4%; in the experiment with OVCAR-3 ovarian, 111%; in the experiment with HS 578T breast, 83.6%; in the experiment on NCI/ADR-RES ovarian, 94.4%; in the experiment on T-47D breast it was 104%.

In the case of `CC(=O)Oc1ccccc1C(=O)Nc1ccc(C(=O)/C=C/c2ccncc2)cc1`, the growth was 71.7% in the experiment on EKVX NSCLC; 33.5% in the experiment with SN12C renal; 44.4% in the experiment on UO-31 renal; 0.759% (active) with ACHN renal; 100% in the experiment on A498 renal; 10.2% in the experiment on CCRF-CEM leukemia. Moreover, the growth with MOLT-4 leukemia was 23.1%; in the experiment with SR leukemia, -15.2% (active); in the experiment on OVCAR-8 ovarian, 82.4%; with OVCAR-5 ovarian, 64.4%; in the experiment with OVCAR-4 ovarian, 87.5%; with SK-OV-3 ovarian it was 111%. Moreover, the growth in the experiment with IGROV1 ovarian is 10.3%; with OVCAR-3 ovarian, 33.2%; in the experiment with HS 578T breast it was 69.5%; in the experiment on NCI/ADR-RES ovarian, 91.8%; in the experiment on T-47D breast it was 53.4%.

As to `c1ccc2c(NCCCn3ccnc3)c3oc4ccccc4c3nc2c1`, the growth was 3.11% (active) in the experiment with EKVX NSCLC; -10.8% (active) in the experiment with SN12C renal; 0.573% (active) in the experiment on UO-31 renal; -7.51% (active) in the experiment with ACHN renal; -8.49% (active) in the experiment on CAKI-1 renal; -18.2% (active) in the experiment with A498 renal. Further, the growth is 15% in the experiment on CCRF-CEM leukemia; -2.89% (active) in the experiment with SR leukemia; -25.4% (active) in the experiment with RPMI-8226 leukemia; -16.9% (active) with OVCAR-8 ovarian; 1.5% (active) in the experiment on OVCAR-5 ovarian; -10.6% (active) with OVCAR-4 ovarian. Moreover, the growth in the experiment with SK-OV-3 ovarian was 16.5%; in the experiment with IGROV1 ovarian it was -6.93% (active); in the experiment on OVCAR-3 ovarian, 5.25% (active); in the experiment with HS 578T breast it was 19.7%; in the experiment on NCI/ADR-RES ovarian, 2.5% (active); with T-47D breast it was 17%.

On to `C/C(=N\NC(N)=O)c1c(O)sc(=O)[nH]c1=O`, for which the growth in the experiment with EKVX NSCLC was 95.8%; with SN12C renal, 97.1%; with UO-31 renal it was 87.1%; in the experiment on ACHN renal, 101%; in the experiment on CAKI-1 renal it was 96.9%; in the experiment on MOLT-4 leukemia, 109%. Moreover, the growth was 114% in the experiment with SR leukemia; 102% with RPMI-8226 leukemia; 99.9% in the experiment on OVCAR-8 ovarian; 102% in the experiment with OVCAR-5 ovarian; 105% with OVCAR-4 ovarian; 115% with SK-OV-3 ovarian. For the same molecule, the growth is 99.7% in the experiment on IGROV1 ovarian; 114% in the experiment on OVCAR-3 ovarian; 91.4% in the experiment with HS 578T breast; 105% with NCI/ADR-RES ovarian; 105% with T-47D breast.

As for `Cc1cc(=O)oc2cc(OCCCOc3ccc(/C=C/C(=O)Nc4ccc(Cl)cc4)cc3)ccc12`, the growth in the experiment with EKVX NSCLC was 98.5%; in the experiment on SN12C renal, 84.4%; in the experiment with UO-31 renal, 61.5%; in the experiment with ACHN renal it was 45.3%; in the experiment on CAKI-1 renal, 59.6%; in the experiment on A498 renal, 57.7%. The growth is 87.3% in the experiment with MOLT-4 leukemia; 70.7% with RPMI-8226 leukemia; 67.1% with OVCAR-8 ovarian; 84% in the experiment with OVCAR-5 ovarian; 12.6% with OVCAR-4 ovarian; 90.4% in the experiment with SK-OV-3 ovarian. Besides, the growth with IGROV1 ovarian is 73.2%; in the experiment with HS 578T breast, 46.2%; in the experiment on NCI/ADR-RES ovarian, 56.6%; with T-47D breast, 47.2%.

With `C#C[C@]1(O)CC[C@H]2[C@@H]3CC=C4c5sc(Nc6ccc(Cl)cn6)nc5CC[C@]4(C)[C@H]3CC[C@@]21C`, the growth in the experiment with EKVX NSCLC is 42.3%; with SN12C renal, 79.5%; in the experiment on UO-31 renal, 40%; with ACHN renal it was 53.6%; in the experiment on CAKI-1 renal, 29.1%; in the experiment on A498 renal, -6.58% (active). For the same molecule, the growth is 2.85% (active) in the experiment with MOLT-4 leukemia; 7.04% (active) in the experiment on SR leukemia; -21.2% (active) with RPMI-8226 leukemia; 49.6% in the experiment on OVCAR-8 ovarian; 75.8% in the experiment with OVCAR-5 ovarian; 65.3% with OVCAR-4 ovarian. The growth was 35.9% in the experiment with SK-OV-3 ovarian; 71.5% in the experiment with IGROV1 ovarian; 74.3% in the experiment with OVCAR-3 ovarian; -2.9% (active) with HS 578T breast; 54.1% in the experiment on NCI/ADR-RES ovarian; 68.8% with T-47D breast.

With `O=C(CSc1nccc(=O)[nH]1)Nc1ccc(-c2nc3ccccc3[nH]2)cc1`, the growth was 111% in the experiment on EKVX NSCLC; 103% in the experiment on SN12C renal; 116% with TK-10 renal; 101% in the experiment with ACHN renal; 112% in the experiment with CAKI-1 renal; 116% in the experiment on A498 renal. Also, the growth in the experiment on CCRF-CEM leukemia was 101%; with MOLT-4 leukemia it was 111%; in the experiment on SR leukemia, 117%; with RPMI-8226 leukemia, 109%; in the experiment on OVCAR-8 ovarian it was 103%; with OVCAR-5 ovarian, 109%. In addition, the growth was 112% with OVCAR-4 ovarian; 103% with SK-OV-3 ovarian; 102% in the experiment with IGROV1 ovarian; 123% in the experiment on OVCAR-3 ovarian; 119% in the experiment on HS 578T breast; 111% in the experiment on NCI/ADR-RES ovarian. The growth with T-47D breast is 106%.

Take `C=CCn1c(SCC(=O)c2ccc(Br)cc2)nnc1-c1c[nH]c2ccccc12`: the growth in the experiment with EKVX NSCLC is 92.8%; in the experiment with SN12C renal, 95.6%; in the experiment with UO-31 renal, 68.4%; in the experiment on ACHN renal, 88.3%; in the experiment with CCRF-CEM leukemia, 97.9%; in the experiment with SR leukemia it was 88.7%. The growth in the experiment on OVCAR-8 ovarian is 94.7%; with OVCAR-5 ovarian, 96.8%; in the experiment on OVCAR-4 ovarian, 109%; in the experiment with SK-OV-3 ovarian, 113%; in the experiment with IGROV1 ovarian, 86.7%; in the experiment on OVCAR-3 ovarian, 110%. In addition, the figures for the growth with HS 578T breast, in the experiment on NCI/ADR-RES ovarian and with T-47D breast were 106%, 98.8% and 97%, respectively.
